Data: PubChem BioAssay AID504454 (NMMLSC, 2011)
Among all 340,000 compounds or so, about 1,400 (0.41%) were called active. What follows is part of a selection rich in actives, with near analogues and random picks from the rest. A number with no mark means an inactive call.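 The calls were made as follows: active = response above a set limit, near 3 SD of response in nonfluorescent compounds (cut at about 42% in these data); inactive = the rest.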

The compounds below were run against Beta-2 adrenergic receptor (Homo sapiens) (UniProt P07550) (assay: beta2AR agonists driving receptor internalization, primary screen, cell-based, FAP fluorogen, flow cytometry (AID 504454)). Conditions: Am2.2-beta2AR cells, active compounds read high, concentration not given here.
Chain of Beta-2 adrenergic receptor (Homo sapiens) (P07550 whole entry, looked up): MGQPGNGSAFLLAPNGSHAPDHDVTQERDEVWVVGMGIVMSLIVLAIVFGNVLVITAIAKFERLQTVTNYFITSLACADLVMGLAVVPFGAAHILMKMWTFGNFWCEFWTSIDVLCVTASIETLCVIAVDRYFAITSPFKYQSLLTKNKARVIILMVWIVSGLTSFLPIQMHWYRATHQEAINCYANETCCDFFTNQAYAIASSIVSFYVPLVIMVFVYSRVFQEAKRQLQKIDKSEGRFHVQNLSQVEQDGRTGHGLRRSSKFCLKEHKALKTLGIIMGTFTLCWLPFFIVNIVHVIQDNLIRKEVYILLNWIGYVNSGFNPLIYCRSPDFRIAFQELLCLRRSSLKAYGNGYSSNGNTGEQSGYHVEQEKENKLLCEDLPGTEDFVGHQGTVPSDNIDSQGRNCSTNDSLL

SMILES | response
COc1ccc2c(c1OC)C(=O)N(c1ccc(O)cc1)C2 | 5.16%
CC(C)c1ccc(NC(=O)[C@@H](NC(=O)N2CC(=O)Nc3ccccc32)C(C)C)cc1 | -13%
CC(C)CC(=O)NC(=S)NNC(=O)c1cccc([N+](=O)[O-])c1 | -4.1%
CCCCN(CCCC)CCCNC(=O)CN1C(=O)COc2ccc(S(=O)(=O)N3CCC(C)CC3)cc21 | 7.21%
Cc1nc2ccccc2c(-c2ccccc2)c1C(=O)c1ccccc1 | 105% (active)
Cc1ccc(S(=O)(=O)N(CC(=O)NN=C2CCN(C)CC2)c2ccc(F)cc2)cc1 | -3.48%
Cc1cc(C)nc(S/C=C/C(=O)c2ccccc2)n1 | 41.9%
COC(=O)c1ccc(OCC(=O)NC(C)(C)C)cc1 | 6.76%
O=C(Nc1ccc(Br)cc1)C1CCC(=O)N1Cc1ccccc1Cl (stereo unspecified) | -2.28%
COc1ccc(-n2c(=O)[nH]c3cc(C(=O)NCCc4ccc(OC)c(OC)c4)ccc3c2=O)c(OC)c1 | 2.93%
CC(C)CCN(C(=O)c1csnn1)C(C(=O)NC1CCCC1)c1ccccc1 (stereo unspecified) | 7.85%
O=C(COc1ccccc1F)Nc1nc(-c2ccccn2)cs1 | -6.34%
Cc1ccc(OCC(=O)Nc2ccc(-c3nc4ncccc4o3)cc2)cc1 | 117% (active)
COc1cc(C#Cc2ccc3cc(CCCO)oc(=O)c3c2)cc(OC)c1 | 45.9% (active)
COc1ccccc1NC(=O)Nc1nc(CC(=O)Nc2ccccc2F)cs1 | 1.09%
COc1cc(/C=C2\Oc3ccc(C#Cc4ccc(O)cc4)cc3C2=O)cc(OC)c1 | -8.05%
O=C(/C=C/c1ccco1)NC(=S)N1CCCCC1 | 88.5% (active)
COc1ccc(OC(C)C(=O)Nc2cccnc2)cc1 (stereo unspecified) | -1.88%
CC(=O)Nc1ccc(NC(=O)COC(=O)c2ccccc2C(=O)c2ccccc2)cc1 | -9.28%
CN/C(=C\[N+](=O)[O-])NCCSCc1csc(CN(C)C)n1 | -4.88%
C#CCOc1ccc(/C=C2/C(=O)ON=C2C)cc1OCC | -1.93%
